Experimental data taken from article PMC7826789 (International Journal of Molecular Sciences, 2021).

These compounds were tested on MAP3K4. Conditions: Compound Concentration (nM):1000.
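Note: KINOMEscan scanMAX binding as percent activity remaining versus control; lower means stronger binding.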

Compound	Percent Control
Cl.O=S1CCN(Cc2ccc(-c3ccc4ncnc(Nc5ccc(OCc6ccccc6)c(F)c5)c4c3)o2)CC1 [GW576924A]	100%
COc1ccc2[nH]c3c4[nH]c5ccc(OC)cc5c4c4c(c3c2c1)C(=O)NC4=O [GW296115X]	100%
COc1cc2ncnc(Nc3ccc4c(cnn4Cc4ccccc4)c3)c2cc1OC.Cl [GW282449A]	100%
COc1cc(C=NNc2ncnc3c2cnn3-c2ccccc2)ccc1O [GW513184X]	100%
COc1ccccc1-c1cc(/C=C2\C(=O)Nc3ncc(Br)cc32)cc(Br)c1O [GW442130X]	100%
CN1CCN(C(=O)c2ccc(NC(=O)Nc3ccc(N(C)c4ccnc(Nc5ccc(CS(C)(=O)=O)cc5)n4)cc3)cc2)CC1.Cl [GW830263A]	4%
O=C1Nc2ccc(C(=O)c3ccco3)cc2C1=Cc1cc(Cl)c(O)c(Cl)c1 [GW406108X]	100%
COc1cc(/C=N/Nc2ncnc3[nH]ncc23)ccc1O [GW578748X]	93%
Cc1cc(O)cc(C)c1/C=C/c1cncc(C(N)=O)c1 [GW435821X]	100%
CCS(=O)(=O)c1ccc(OC)c(Nc2ncc(-c3cccc(F)c3)o2)c1 [GW621970X]	100%
Cl.O=C(Nc1ccc(Oc2ccc3[nH]c(NC(=O)c4ccco4)nc3c2)cc1)Nc1cc(C(F)(F)F)ccc1F [GW683134A]	86%
Nc1ncnc2occ(-c3ccc(NC(=O)Nc4cc(C(F)(F)F)ccc4F)cc3)c12 [GW770249X]	94%
